From the OligoGym collection

biological target: TRIM54; experiment: pooled miR-30 sensor sort-seq; sequence = guide strand; details: shRNA
Also: reference of the scale not given here.

Sequence	sensor-assay potency score (higher = more potent)
TCGCTGAGCTCACTCTTCTGGC	-0.97
TAACAACTGCTTCTGCCTCCGG	-0.255
TTGTCCTCGATAGTCTGGCACA	-1.37
TGGTTTGGAGAACATCTCCAGG	-1.46
TTATTGATCAGCTCCTTGGCCT	-0.188
AACAACTGCTTCTGCCTCCGGC	-0.512
TCCATCTGTGTGATCACTGCTT	-0.164
TAGTCTGGCACACCTCCTCCAT	-1.55
TTGGAGAACATCTCCAGGCAGA	-0.654
TTGCCTGCCACCAGCATCGCGA	-1.1
TTTAACAACTGCTTCTGCCTCC	0.72
TTTGGAGAACATCTCCAGGCAG	-0.659
